Source: PubChem BioAssay (NCI)
About 79,000 compounds went through this panel and 15% of them were active in at least one assay; those are over-represented in the sample as a whole. Active and inactive are the calls of the source. Rule as the data show it: active = growth inhibition above about 70%; inactive = the rest.

Test: NCI Yeast Anticancer Drug Screen. Data for the CLN2oe strain (AID 163);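 also: 0% = growth of vehicle-only control cultures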
Conditions: S. cerevisiae CLN2oe strain, stronger effect = higher value
Procedure: Growth inhibition of yeast strains with defined genetic alterations is measured as a screen for potential anti-cancer activity. Selected strains with alterations in DNA damage repair or cell cycle control were exposed to compounds and growth inhibition was measured relative to vehicle treated controls. The strain used in this assay is CLN2oe

| SMILES | growth inhibition (at 1.2 µM) | growth inhibition (at 3.7 µM) | growth inhibition (at 11.0 µM) | growth inhibition (at 33.0 µM) | growth inhibition (at 100.0 µM) |
| --- | --- | --- | --- | --- | --- |
| CSC(=S)Nc1cc(C)ccn1 | 20% (inactive) | 3% (inactive) | 31% (inactive) | 26% (inactive) | 74% (active) |
| Cc1ccc(S(=O)(=O)NNC(=S)Nc2cccc3ccccc23)cc1 | -12% (inactive) | -14% (inactive) | -18% (inactive) | -12% (inactive) | -1% (inactive) |
| COc1ccc2nc3c([N+](=O)[O-])ccc(NCCN(C)C)c3c(NCCN(C)C)c2c1 | -5% (inactive) | -1% (inactive) | 1% (inactive) | -5% (inactive) | -5% (inactive) |
| O=C(/C=C\c1ccc(Cl)cc1Cl)c1cccs1 | -9% (inactive) | -21% (inactive) | -17% (inactive) | -14% (inactive) | -18% (inactive) |
| C#CCCCc1ccccc1 | -7% (inactive) | -5% (inactive) | 4% (inactive) | 2% (inactive) | 73% (active) |
| CC(C(=O)N1C(=O)N(C(=O)[C@H](C)C(O)c2ccccc2)[C@H](c2ccccc2)[C@H]1c1ccccc1)[C@@H](O)c1ccccc1 (stereo not given in full) | -11% (inactive) | -13% (inactive) | 12% (inactive) | 36% (inactive) | 51% (inactive) |
| O=C(Nc1ccccc1)C(=O)C(C(=O)c1ccccc1)C(c1ccccc1)c1ccccc1 (stereo not given) | 5% (inactive) | 2% (inactive) | 6% (inactive) | 24% (inactive) | 39% (inactive) |
| Cc1cc(CO)c(O)c(CNCc2cc(C)cc(CO)c2O)c1 | -10% (inactive) | -24% (inactive) | -25% (inactive) | -14% (inactive) | 98% (active) |
